Experimental data taken from the supplement of paper PMC3484114.
“And” between values parts separate entries of the source, which are not always exact repeats. Identical values can stand only once. ± gives the standard deviation.

Tested on: OVCAR-3-derived ovarian cancer stem-like cells (spheroids)
Experiment: cell growth relative to untreated control; higher = more growth (less inhibition)
Details: 2.29 µM; 96 h
Outline: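 Stem-like cells derived from OVCAR-3 spheroids were dissociated with trypsin and seeded at 50,000 cells/mL in stem cell medium in ultra-low attachment 96-well plates, then preincubated for 24 h. Each compound was added at 2.29 uM to 4 replicate wells and left for 96 h at 37°C, 5% CO2. Viability came from TOX8 resazurin fluorescence (ex 560/em 590 nm) read after 4 h. Percent growth was expressed relative to untreated wells, after blank subtraction and removal of outliers by the Grubbs test.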

Row | Structure (SMILES) | cell growth
1 | CN(C)c1cccc(F)c1C(=O)NC(=O)Nc1ccc(Cl)cc1 | 102 ± 28%
2 | OC[C@H]1O[C@@H](n2cnc3cncnc32)[C@H](O)[C@@H]1O | 10.4 ± 3.1%
3 | CC1=C2C(=CO[C@H](C)[C@H]2C)C(=O)C(C(=O)O)=C1O | 112 ± 18%
4 | COc1ccc2nc3cc([N+](=O)[O-])ccc3c(NNc3ccccc3)c2c1 | 76.2 ± 22%
5 | Cc1c(Cl)cccc1NC(=O)c1cccc([N+](=O)[O-])c1O | 106 ± 20%
6 | CN=c1sc2c(n1C)C(=O)c1ccccc1C2=O | 83.2 ± 26%
7 | CC(C)(C)[Si](C)(C)OCC1CCC(n2cnc3c(N)ncnc32)O1 (stereo not given) | 111 ± 23%
8 | COc1ccc(S(=O)(=O)N/N=C/C(=O)O)cc1 | 117 ± 15%
9 | Cc1ccc(Cl)c2c(N=Nc3ccccc3[N+](=O)[O-])c(O)[nH]c12 | 107 ± 34%
10 | CN(C)c1ccc(/C=c2/sc3nc(=O)c(-c4ccccc4NC(=O)C(F)(F)F)nn3c2=O)cc1 | 83.4 ± 18%
11 | COc1cc2c(c(O)c1OC)-c1c(cc(OC)c(OC)c1OC)C[C@@H](C)[C@@H](C)C2 | 82 ± 20%
12 | Cc1c2ccc3ccccc3c2c[n+]2ccccc12 | 88.9 ± 14%
13 | CC(C)CC(NC(=O)OCc1ccccc1)C(=O)NC(Cc1ccccc1)C(=O)CCl (stereo not given) | 92.9 ± 35%
14 | OCCNCN(CNCCO)c1nc(N(CNCCO)CNCCO)nc(N(CNCCO)CNCCO)n1 | 126 ± 24%
15 | CCCCOCc1cc(CN2CCN(C)CC2)c(O)c2ncccc12 | 85.3 ± 33%
16 | CCN(CC)CCNc1ccc2nc(C)n3c4ccc(OC)cc4c(=O)c1c23 | 34.8 ± 9.9%
17 | CCN(CC)c1ccc2cc3ccc(=[N+](CC)CC)cc-3oc2c1 | 45.5 ± 10%
18 | CC(=O)/C(C)=N/NC(=O)c1ccccc1O | 98.3 ± 20%
19 | COc1ccc(CCN(C)CCCC(C#N)(c2ccc(OC)c(OC)c2)C(C)C)cc1OC (stereo not given) | 115 ± 16%
20 | C/C(NNC(=O)c1ccccc1O)=C1\C=Nc2ccccc2S1 | 16 ± 5.3%

Row | Structure (SMILES) | cell growth
21 | CC1(C)N=C(N)N=C(N)N1c1ccc(CCCCc2ccc(Cl)cc2Cl)cc1 | 51.5 ± 9.2%
22 | COC1(O)C(=O)c2ccccc2OC1(OC)c1ccccc1 (stereo not given) | 118 ± 26%
23 | CCN(CC)CCCC(C)NC(=O)c1ccc2c(c1)C(=O)c1ccccc1C2=O (stereo not given) | 35.6 ± 15%
24 | NC(=Nc1nc(-c2ccccn2)cc2ccccc12)c1ccccn1 | 9.1 ± 2.3%
25 | O=C(CC(=O)c1ccccc1NC1=Cc2ccccc2C(=O)C1=O)C(=O)NC1=C(Cl)C(=O)c2ccccc2C1=O | 33.3 ± 13%
26 | CC(C)(C)c1ccc(OC2CCO2)cc1 (stereo not given) | 89.3 ± 19%
27 | Cc1nc(N)nc(N)c1-c1ccc(Cl)c(Cl)c1 | 102 ± 13%
28 | NC1=C(Br)C(=O)c2ncccc2C1=O | 15.3 ± 3.8%
29 | CO[C@@H]1C[C@](C)(O)Cc2cc3c(c(O)c21)C(=O)c1c(O)cc2c(c1C3=O)O[C@@H]1O[C@@]2(C)[C@H](O)[C@@H](N(C)C)[C@@H]1O | 37.7 ± 42%
30 | CO[C@@H]1[C@@H](OC(=O)c2ccc(C)[nH]2)[C@@H](O)[C@H](Oc2ccc3c(O)c(NC(=O)c4c[nH]c(C(=O)Nc5c(O)c6ccc(O[C@@H]7OC(C)(C)[C@H](OC)[C@@H](OC(=O)c8ccc(C)[nH]8)[C@H]7O)c(C)c6oc5=O)c4C)c(=O)oc3c2C)OC1(C)C | 100 ± 22%
31 | O=C(N=Nc1c(O)[nH]c2ccccc12)c1ccccc1O | 105 ± 11%
32 | CCN1C=C/C(=C\C=C\c2cc[n+](CC)c3ccccc23)c2ccccc21 | 22.2 ± 4.2%
33 | [N-]=[N+]=NC1=NNC2(C(=O)N1)c1ccccc1-c1ccccc12 | 99.3 ± 38%
34 | CC(=O)[O][Hg].c1ccc2c(c1)ccc1ccccc12 | 132 ± 32%
35 | COc1nc(N)nc2nc[nH]c12 | 91.9 ± 17%
36 | O=C1Oc2ccccc2C(=O)/C1=C1\C=C(c2ccccc2)SS1 | 158 ± 71%
37 | CN(C)CCCCN1CCc2c(n(C)c3ccccc23)C1=O | 101 ± 13%
38 | [Mo] | 97% and 106%
39 | COC(=O)C1(C)CCCC2(C)c3cc(OC)ccc3C(=O)C(Br)C12 (stereo not given) | 89.4 ± 39%
40 | Nc1ccccc1C(=O)NC(=O)Nc1ccc(Oc2ncc(Br)cn2)c(Cl)c1 | 61.6 ± 21%
